This is an account of results in PubChem BioAssay (NCI).

About 83,000 compounds went through this panel and 20% of them were active in at least one assay; those are over-represented in the sample as a whole.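 Plates (96-well) were seeded with cells, treated with compound at one concentration, and incubated for 48 hours before percent growth was determined.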 A number with no mark means an inactive call. Activity calls are given as the source filed them. Rule for the calls: active = growth percent below 10; inactive = the rest.

The test system of the test is HL-60(TB) leukemia. Put plainly: NCI-60 one-dose screen, 48 h (100 = growth as untreated, 0 = no growth, -100 = all killed). The following applies: 10 µM unless noted.
For `COc1cc(OC)c2c(=O)c3c(CC=C(C)C)cc(OC)c(O)c3oc2c1`, the growth was 96.7%.
The same measure for `CCOC(=O)c1[nH]c(C)c(C(=O)O)c1C`: 91.6%; for `CCCCCC(=C/c1ccccc1)/C=N/N=C(N)N`: -30.2% (active).
